Measurements taken from PubChem BioAssay AID1159580 (chemical genetic matrix, 2015).
“And” between values parts separate entries of the source, which are not always exact repeats. Equal entries are not always repeated. Among all 5,500 compounds or so, about 2,000 (36%) were called active. Inconclusive results (about 18%) are left out. The list shows a part of the results. Values without a mark were called inactive. Rule as the data show it: active = normalized growth mostly below about 0.91 (no sharp cut-off); inconclusive = no clear call, values can overlap the other calls; inactive = mostly above about 0.92.

Test: chemical genetic growth profiling, strain panel (AID 1159580);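 also: tested at 20 µM; growth read once vehicle control cultures reached saturation at 30 °C; 1 = growth at the plate median or of vehicle wells; lower values mean less growth of the strain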
Conditions: S. cerevisiae deletion strains, growth OD

CC(CCC(=O)O)[C@H]1CCC2C3CC[C@@H]4CC(=O)CC[C@]4(C)C3C=C[C@@]21C (stereo not given in full)
normalized growth (locus YBR021W, strain FUR4, stronger effect = lower value): 0.906
normalized growth (locus YBR229C, strain ROT2, stronger effect = lower value): 1.03
normalized growth (locus YCL029C, strain bik1, stronger effect = lower value): 0.984
normalized growth (locus YDL035C, strain GPR1, stronger effect = lower value): 0.832 (active)
normalized growth (locus YDL074C, strain BRE1, stronger effect = lower value): 0.992
normalized growth (locus YDL101C, strain DUN1, stronger effect = lower value): 1.02
normalized growth (locus YDL185W, strain tfp1, stronger effect = lower value): 1.02
normalized growth (locus YDL192W, strain arf1, stronger effect = lower value): 1
normalized growth (locus YDR101C, strain arx1, stronger effect = lower value): 0.967
normalized growth (locus YDR162C, strain NBP2, stronger effect = lower value): 0.999
normalized growth (locus YDR318W, strain mcm21, stronger effect = lower value): 0.982
normalized growth (locus YDR388W, stronger effect = lower value): 1.01
normalized growth (locus YDR502C, strain sam2, stronger effect = lower value): 0.928
normalized growth (locus YEL061C, strain CIN8, stronger effect = lower value): 1.03
normalized growth (locus YER110C, stronger effect = lower value): 1.05
normalized growth (locus YER155C, strain BEM2, stronger effect = lower value): 1.06
normalized growth (locus YER167W, strain BCK2, stronger effect = lower value): 1.05
normalized growth (locus YGL078C, strain dbp3, stronger effect = lower value): 0.87 (active)
normalized growth (locus YGL086W, strain mad1, stronger effect = lower value): 0.971
normalized growth (locus YGL248W, strain PDE1, stronger effect = lower value): 0.963
normalized growth (locus YGR078C, strain PAC10, stronger effect = lower value): 1.02
normalized growth (locus YGR135W, strain pre9, stronger effect = lower value): 0.953
normalized growth (locus YGR229C, strain SMI1, stronger effect = lower value): 0.904
normalized growth (locus YGR252W, strain gcn5, stronger effect = lower value): 0.779
normalized growth (locus YHR030C, strain SLT2, stronger effect = lower value): 1.06 and 0.918
normalized growth (locus YHR079C, strain IRE1 (second series), stronger effect = lower value): 1.03
normalized growth (locus YHR079C, strain IRE1, stronger effect = lower value): 0.944
normalized growth (locus YHR094C, strain hxt1, stronger effect = lower value): 1.03
normalized growth (locus YHR129C, strain ARP1, stronger effect = lower value): 1.04
normalized growth (locus YHR200W, strain rpn10, stronger effect = lower value): 1.03
normalized growth (locus YIL066C, strain RNR3, stronger effect = lower value): 1.02
normalized growth (locus YIL073C, strain SPO22, stronger effect = lower value): 0.955
normalized growth (locus YIL125W, strain kgd1, stronger effect = lower value): 0.98
normalized growth (locus YIR030C, strain dcg1, stronger effect = lower value): 1.02
normalized growth (locus YJL095W, strain BCK1, stronger effect = lower value): 0.959 and 0.937
normalized growth (locus YJL134W, strain LCB3, stronger effect = lower value): 1.05
normalized growth (locus YJL168C, strain set2, stronger effect = lower value): 1.03
normalized growth (locus YJL187C, strain SWE1 (second series), stronger effect = lower value): 0.986
normalized growth (locus YJR043C, strain POL32, stronger effect = lower value): 0.985
normalized growth (locus YJR066W, strain TOR1, stronger effect = lower value): 0.893
normalized growth (locus YKL009W, strain mrt4, stronger effect = lower value): 0.809 (active)
normalized growth (locus YKL068W, stronger effect = lower value): 1.04
normalized growth (locus YKL085W, strain MDH1 (second series), stronger effect = lower value): 1.03
normalized growth (locus YKL085W, strain MDH1, stronger effect = lower value): 1.03
normalized growth (locus YKL190W, strain CNB1, stronger effect = lower value): 1.04
normalized growth (locus YKR001C, strain vps1, stronger effect = lower value): 0.955
normalized growth (locus YLR039C, strain RIC1, stronger effect = lower value): 0.953
normalized growth (locus YLR058C, strain SHM2, stronger effect = lower value): 1.01
normalized growth (locus YLR102C, strain apc9, stronger effect = lower value): 1.03
normalized growth (locus YLR113W, strain HOG1, stronger effect = lower value): 0.882
normalized growth (locus YLR262C, strain YPT6, stronger effect = lower value): 0.895
normalized growth (locus YLR268W, strain sec22, stronger effect = lower value): 0.949
normalized growth (locus YLR330W, strain CHS5, stronger effect = lower value): 1.04
normalized growth (locus YLR342W, strain FKS1 (second series), stronger effect = lower value): 0.87
normalized growth (locus YLR371W, strain rom2, stronger effect = lower value): 1.05
normalized growth (locus YLR418C, strain cdc73, stronger effect = lower value): 0.889
normalized growth (locus YML016C, strain PPZ1, stronger effect = lower value): 1.04
normalized growth (locus YML032C, strain rad52, stronger effect = lower value): 0.959
normalized growth (locus YML124C, strain tub3, stronger effect = lower value): 1.04
normalized growth (locus YMR078C, strain ctf18, stronger effect = lower value): 1.03
normalized growth (locus YMR223W, strain ubp8, stronger effect = lower value): 0.969
normalized growth (locus YMR307W, strain GAS1, stronger effect = lower value): 0.875
normalized growth (locus YNL067W, strain RPL9B, stronger effect = lower value): 0.971
normalized growth (locus YNL153C, strain GIM3, stronger effect = lower value): 0.966
normalized growth (locus YNL183C, strain NPR1, stronger effect = lower value): 0.883
normalized growth (locus YNL233W, strain BNI4, stronger effect = lower value): 1.02
normalized growth (locus YNL250W, strain rad50, stronger effect = lower value): 1
normalized growth (locus YNL271C, strain bni1, stronger effect = lower value): 0.992
normalized growth (locus YNL298W, strain CLA4, stronger effect = lower value): 0.926
normalized growth (locus YNL307C, strain MCK1, stronger effect = lower value): 1.02
normalized growth (locus YNL322C, strain KRE1, stronger effect = lower value): 1.04
normalized growth (locus YNR052C, strain pop2, stronger effect = lower value): 0.931
normalized growth (locus YOL006C, strain TOP1, stronger effect = lower value): 0.944
normalized growth (locus YOL012C, strain htz1): 1.95
normalized growth (locus YOL147C, strain pex11, stronger effect = lower value): 1.03
normalized growth (locus YOR061W, strain CKA2, stronger effect = lower value): 1.01
normalized growth (locus YOR069W, strain VPS5, stronger effect = lower value): 1.02
normalized growth (locus YOR136W, strain idh2, stronger effect = lower value): 1.03
normalized growth (locus YOR144C, strain elg1, stronger effect = lower value): 0.988
normalized growth (locus YOR184W, strain ser1, stronger effect = lower value): 0.795 (active)
normalized growth (locus YOR231W, strain MKK1, stronger effect = lower value): 0.913
normalized growth (locus YOR316C, strain cot1, stronger effect = lower value): 1.03
normalized growth (locus YPL055C, strain LGE1, stronger effect = lower value): 1.01
normalized growth (locus YPL241C, strain CIN2, stronger effect = lower value): 1.04
normalized growth (locus YPL256C, strain CLN2, stronger effect = lower value): 0.963
normalized growth (locus YPR119W, strain clb2, stronger effect = lower value): 1.05
normalized growth (locus YPR141C, strain kar3, stronger effect = lower value): 1.05
normalized growth (locus YPR163C, strain tif3, stronger effect = lower value): 1
normalized growth (locus YPR167C, strain met16, stronger effect = lower value): 1.01
normalized growth (strain wtn01, stronger effect = lower value): 0.931
